VACV E9 pol inh: blocks vaccinia virus processive DNA synthesis; in vitro processive DNA synthesis, absorbance read-out; stronger effect = lower value; normalized absorbance, % (test concentration not listed); actives 0.94% (n = 46,000); in the data active = normalized absorbance mostly below about 85%, no sharp cut-off; inactive = mostly above about 86%
Active calls of the source: *. This is one part of a sample in which hits are shown more often than they occur.

CCOc1cccc2sc(NC(=O)CC)nc12 was read as VACV E9 pol inh 87.3*.
For Cc1csc2c(N3CCN(C(=O)NC(C)(C)C)CC3)ncnc12 the results were VACV E9 pol inh 60.3*.
`N#Cc1ccc(CSc2nc(-c3cccs3)c3c(c2C(=O)O)CCCC3)cc1` gave VACV E9 pol inh 99.6.
For CC(=O)n1c2ccccc2c2nc(N)sc21 the results were VACV E9 pol inh 64.2*.
O=C(c1[nH]c2ccccc2c1Sc1ccc(Cl)cc1)N1CCCC1 was read as VACV E9 pol inh 97.0.
`O=C(O)c1cc(-c2cccs2)nc2ccc(Br)cc12` gave VACV E9 pol inh 33.8*.
O=c1cc(-c2ccccc2)oc2ccc(Cl)cc12 was read as VACV E9 pol inh 102.5.
O=C(NC(c1ccc2c(c1)OCO2)c1ccc2cccnc2c1O)c1ccccc1 (stereo not given) was read as VACV E9 pol inh 94.9.
For CCC(=O)Nc1nc2c(C)c(C)ccc2s1 the results were VACV E9 pol inh 100.4.
O=C(Nc1ccccn1)c1cccc(C(=O)Nc2ccccn2)c1 was read as VACV E9 pol inh 95.7.
For Nc1nccc(-c2ccco2)n1 the results were VACV E9 pol inh 98.1.
CC(C)Cn1c2ccccc2c2ccccc21 was read as VACV E9 pol inh 98.5.
Screening Cc1ccc2nc(SCc3nc4cccc(C)n4c3Br)[nH]c2c1 returned VACV E9 pol inh 100.5.
`Cc1ccnc(NC(=O)c2cccs2)c1` gave VACV E9 pol inh 99.9.
For CCC(=O)Nc1sccc1C#N the results were VACV E9 pol inh 119.1.
For O=C(c1ccccc1)c1ccc2nc(Cl)c3nncn3c2c1 the results were VACV E9 pol inh 102.7.
Screening CC1(C)O[C@@H]2C[C@H]3C4C[C@H](F)C5=CC(=O)C=CC5(C)[C@@]4(F)[C@@H](O)C[C@]3(C)[C@]2(C(=O)CO)O1 (stereo not given in full) returned VACV E9 pol inh 100.4.
`COc1ccc2c(c1)c(OC)[n+](C)c1c3cc4c(cc3ccc21)OCO4` gave VACV E9 pol inh 76.9*.
O=C1c2[nH]nc(-c3ccccc3O)c2C(c2ccccc2)N1CCc1ccccc1 (stereo not given) was read as VACV E9 pol inh 100.3.
Screening COCCN(C(=O)Nc1ccc(Cl)c(Cl)c1)C1CCN(C(C)C)CC1 returned VACV E9 pol inh 86.9.
CCN(CC)C(=O)C1(P(=O)(c2ccccc2)c2ccccc2)CC1 was read as VACV E9 pol inh 99.6.
`CCOC(=O)c1ccc2c(c1)c(C)c(C)n2Cc1ccccc1` gave VACV E9 pol inh 99.4.
For Oc1ccccc1CNCC1CCCO1 (stereo not given) the results were VACV E9 pol inh 94.7.
CC1=C(/C=C/C(C)=C/C=C/C(C)=C/C(=O)Nc2ccc(O)cc2)C(C)(C)CCC1 was read as VACV E9 pol inh 96.8.
For CCOC(=O)CCc1ccc(OCc2c(C)c(C)c(C)c(C)c2C)cc1 the results were VACV E9 pol inh 96.1.
Cc1cccc2nc(CSC(=S)NCc3cccnc3)cn12 was read as VACV E9 pol inh 72.2*.
COC(=O)c1ccc2c(=O)n(CCC3=CCCCC3)c(SCC(=O)C(C)(C)C)nc2c1 was read as VACV E9 pol inh 99.4.
`Cc1ccc2oc(-c3ccccc3)cc(=NCCO)c2c1` gave VACV E9 pol inh 48.6*.
Screening CC(C)Cn1c(=S)[nH]c2ccccc21 returned VACV E9 pol inh 99.2.
For Nc1ccc(-c2ccc(N)cc2)cc1 the results were VACV E9 pol inh 72.4*.
For CCN(CC)c1ccc(C2(O)C(=O)c3ccccc3C2=O)cc1 the results were VACV E9 pol inh 99.9.
CC(C)NC(=O)c1cc2c(s1)-c1ccccc1SC2 was read as VACV E9 pol inh 93.7.
Screening CCOc1ccc2nc(SCC)[nH]c2c1 returned VACV E9 pol inh 127.3.
For CN1C(=O)/C(=C/c2cn(CC(=O)N3CCOCC3)c3ccccc23)C(=O)NC1=S the results were VACV E9 pol inh 100.1.
COc1ccccc1NC(=O)COC(=O)Cc1cccc2ccccc12 was read as VACV E9 pol inh 111.4.
For Cc1cccc2c1-c1sc(C(=O)N3CCN(c4ccc(Cl)cc4)CC3)cc1CO2 the results were VACV E9 pol inh 100.4.
`CCCNC(=O)c1ccc(OCC)cc1` gave VACV E9 pol inh 102.5.
O=C(Nc1ccc(-n2nncc2-c2ccccc2)cc1)c1ccco1 was read as VACV E9 pol inh 99.8.
Clc1ccc(OCCBr)c(Cl)c1 was read as VACV E9 pol inh 103.3.
`Oc1ccc(N=c2cc(-c3ccccc3)oc3ccc(Cl)cc23)cc1` gave VACV E9 pol inh 98.0.
For CCc1cc(=O)oc2cc3occ(C(C)(C)C)c3cc12 the results were VACV E9 pol inh 96.3.
Screening CSc1ccc(/C=C2\CC/C(=C\c3ccc(SC)cc3)C2=O)cc1 returned VACV E9 pol inh 105.6.
For CCOC(=O)c1nc2c(o1)NC(N)=C(C#N)C2c1ccc(Cl)cc1 (stereo not given) the results were VACV E9 pol inh 99.7.
For CC(=O)Oc1ccc2c(c1)NC1(OC(C)=O)C(=O)c3ccccc3C21OC(C)=O (stereo not given) the results were VACV E9 pol inh 93.2.
`Cc1ccccc1NC1=NC(C)(C)CS1` gave VACV E9 pol inh 106.1.
`CC1=C(/C=C/C(C)=C/C=C/C(C)=C\C(=O)O)C(C)(C)CCC1` gave VACV E9 pol inh 29.0*.
CC1=C(C(=O)c2ccccc2)C(c2ccc(C)cc2)NC(=O)N1 (stereo not given) was read as VACV E9 pol inh 100.4.
CCOC(=O)C(C)Sc1nnc(NC(=O)c2cc(Br)ccc2Cl)s1 (stereo not given) was read as VACV E9 pol inh 101.6.
For O/N=C/C1=C(Cl)c2ccccc2CC1 the results were VACV E9 pol inh 77.8*.
`CC(O)CN=c1cc(-c2ccccc2)oc2ccc(Cl)cc12` (stereo not given) gave VACV E9 pol inh 45.6*.
COC(=O)C(N=Cc1ccccc1)c1ccccc1 (stereo not given) was read as VACV E9 pol inh 104.7.
Screening O=c1oc2ccc(NS(=O)(=O)c3ccccc3)cc2s1 returned VACV E9 pol inh 100.6.
For CCS(=O)(=O)N1CCN=C1SCc1ccc(C)cc1 the results were VACV E9 pol inh 101.1.
For OC1(c2ccc(-c3ccccc3)cc2)COc2ccccc2O1 (stereo not given) the results were VACV E9 pol inh 99.2.
`CCOC(=O)c1cnc2ccc(C(=O)OC)cc2c1NCCN(C)C` gave VACV E9 pol inh 51.5*.
O=C(NC1CCCC1)c1nc(-c2ccc(Cl)cc2)n2c1CCCCC2 was read as VACV E9 pol inh 103.1.
Screening CC1CN(S(=O)(=O)CC23CCC(CC2=O)C3(C)C)CC(C)O1 (stereo not given) returned VACV E9 pol inh 95.6.
N#CSCC(=O)n1c2ccccc2c2ccccc21 was read as VACV E9 pol inh 99.8.
`Cc1ccc2ncc(-c3ccc(Cl)c(C)c3)nc2c1` gave VACV E9 pol inh 97.0.
Screening O=C(NC(=O)c1cccs1)OC[C@@H]1CCCN2CCCCC12 (stereo not given in full) returned VACV E9 pol inh 100.4.
Nc1nc(-c2cc(Cl)sc2Cl)cs1 was read as VACV E9 pol inh 97.6.
CCOC(=O)C1=C(C)NC(SCc2ccc(C(=O)O)cc2)=NC1c1ccc(OCC)cc1 (stereo not given) was read as VACV E9 pol inh 101.0.
Screening c1ccc(-c2nc(NCc3cccnc3)c3ccccc3n2)cc1 returned VACV E9 pol inh 101.5.
Screening CN(C)/C=C/C=C1\N=C(c2ccccc2)OC1=O returned VACV E9 pol inh 103.2.
For O=C1NC(=S)N(c2ccccc2)C(=O)/C1=C/C=C/c1ccco1 the results were VACV E9 pol inh 52.9*.
`O=c1ccc2cc(S(=O)(=O)NC3CCCCC3)ccc2[nH]1` gave VACV E9 pol inh 97.8.
For COc1ccc2c(c1)C=C(C(=O)Nc1ccccc1)CO2 the results were VACV E9 pol inh 103.4.
